Experimental data from PubChem BioAssay (Tox21).
Inconclusive results are not listed. The source made the active and inactive calls. Unless noted, the call rests on the fitted dose curve.

Assays:
[1] = qHTS assay to identify small molecule antagonists of the sonic hedgehog signaling (Shh) pathway (AID 1259369); further: nearly all actives have a fitted effect of over 45% in size
How it was run: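 Cells are plated and held 4hr at 37 C, compounds (DMSO) are pinned in, conditioned medium is added to stimulate the pathway, and after 24hr luciferase reagent is added for 30min before luminescence is read.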

[2] = molecular target: Estrogen receptor beta (Homo sapiens) (UniProt Q92731); assay: qHTS assay to identify small molecule agonists of the estrogen receptor beta (ER-beta) signaling pathway (AID 1259377; active means well fitted activation curve with a large enough effect in the signal ratio in the repeat runs, not every such curve was filed as active; the % refers to the signal ratio)
How it was run: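 Measured by fluorescence intensity from a B/G FRET beta-lactamase substrate (2 h, room temperature) in ER-beta-UAS-bla HEK293T cells treated with DMSO-dissolved compounds for 16 hr at 37C and 5% CO2.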

[3] = molecular target: Estrogen receptor beta (Homo sapiens) (UniProt Q92731); assay: qHTS assay to identify small molecule antagonists of the estrogen receptor beta (ER-beta) signaling pathway (AID 1259378; active means well fitted inhibition curve with a large enough effect in the signal ratio in the repeat runs, not every such curve was filed as active; the % refers to the signal ratio)
How it was run: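 ER-beta-UAS-bla HEK293T (GripTite) cells in 2% charcoal-stripped FBS medium were preincubated 6 hr at 37C, dosed with compound, then stimulated with 1 nM E2 (final) for 16 hr; beta-lactamase reporter read by B/G FRET fluorescence after 2 hr substrate loading.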

[4] = qHTS assay to identify small molecule agonists of the androgen receptor (AR) signaling pathway in the presence of an antagonist - cell viability counter screen (AID 1259379; active means well fitted curve in the direction sought with a large enough effect in the repeat runs; an effect the other way counts as inactive or inconclusive;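 further: MDA-kb2 human breast cancer cells carrying an MMTV luciferase reporter; series mostly up to about 92 µM; nearly all actives have a fitted effect of over 25% in size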)
How it was run: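 Cytotoxicity is assessed by CellTiter-Fluor in MDA-kb2 cells carrying an MMTV-driven luciferase reporter. Cells receive 3.0uM nilutamide plus compounds at 15 concentrations and incubate 16 hr at 37C without CO2 before fluorescence reading.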

[5] = molecular target: Androgen receptor (Homo sapiens) (UniProt P10275); assay: qHTS assay to identify small molecule agonists of the androgen receptor (AR) signaling pathway in the presence of an antagonist (AID 1259381); further: nearly all actives have a fitted effect of over 15% in size
How it was run: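 Agonist-mode confirmation screen: human MDA-kb2 cells stably expressing luciferase under an MMTV promoter bearing AR and GR response elements, co-treated with 3.0uM nilutamide (final). Luminescence measured after 16hr compound incubation.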

[6] = qHTS assay to identify small molecule antagonists of the estrogen receptor beta (ER-beta) signaling pathway - cell viability counter screen (AID 1259382; active means well fitted curve in the direction sought with a large enough effect in the repeat runs; an effect the other way counts as inactive or inconclusive; further: series mostly up to about 92 µM; nearly all actives have a fitted effect of over 55% in size)
How it was run: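 Cytotoxicity counter screen multiplexed with the beta-lactamase antagonist assay: GripTite HEK293T ER-beta-bla cells were treated 16 hr with test chemicals in the presence of 1nM 17-beta-estradiol, and viability was measured by CellTiter-Glo.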

[7] = molecular target: Estrogen receptor (Homo sapiens) (UniProt P03372); assay: qHTS assay to identify small molecule agonists of the estrogen receptor alpha (ER-alpha) signaling pathway in the presence of an antagonist (AID 1259383); further: top concentration of the series differs between compounds; nearly all actives have a fitted effect of over 15% in size
How it was run: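 Agonist-mode confirmation in the presence of the ER antagonist ICI-182,780 at 10.0nM final. Breast-derived VM7Luc4E2 reporter cells were exposed to compounds for 22hr, and ERE-driven luciferase was quantified by luminescence.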

[8] = qHTS assay to identify small molecule agonists or antagonists of the thyroid stimulating hormone receptor (TSHR) signaling pathway - wild type cell line counter screen (AID 1259384)
How it was run: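 Wild-type HEK293 cells were plated 18 h at 37 C/5% CO2, pin-dosed with compound plus Ro20-1724 medium, held 30 min at room temperature, then given cAMP-d2 and anti-cAMP-cryptate; fluorescence was read after 1 h. Fifteen concentrations, triplicate.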

[9] = molecular target: Thyrotropin receptor (Homo sapiens) (UniProt P16473); assay: qHTS assay to identify small molecule antagonists of the thyroid stimulating hormone receptor (TSHR) signaling pathway (AID 1259385); further: nearly all actives have a fitted effect of over 20% in size
How it was run: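 TSHR-HEK293 cells were plated and held 18 h at 37C/5% CO2, then given compound plus Ro20-1724 and stimulated with TSH at 1.5 ng/mL final. After 30 min at room temperature, cAMP was detected with cAMP-d2/anti-cAMP-cryptate (1 h) by fluorescence.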

[10] = qHTS assay to identify small molecule agonists of the estrogen receptor beta (ER-beta) signaling pathway - cell viability counter screen (AID 1259380; active means well fitted curve in the direction sought with a large enough effect in the repeat runs; an effect the other way counts as inactive or inconclusive; further: nearly all actives have a fitted effect of over 30% in size)
How it was run: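 Cytotoxicity is measured in parallel with the reporter screen: after 16 hr compound exposure at 37C and a 2 hr LiveBLAzer step, CellTiter-Glo is added to the same ER-beta-UAS-bla HEK293T wells and luminescence read after 30 min.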
On the % scale 0 is the no-effect control and ±100 the full control effect.

Estrogen receptor (Homo sapiens), sequence (P03372 whole entry, looked up): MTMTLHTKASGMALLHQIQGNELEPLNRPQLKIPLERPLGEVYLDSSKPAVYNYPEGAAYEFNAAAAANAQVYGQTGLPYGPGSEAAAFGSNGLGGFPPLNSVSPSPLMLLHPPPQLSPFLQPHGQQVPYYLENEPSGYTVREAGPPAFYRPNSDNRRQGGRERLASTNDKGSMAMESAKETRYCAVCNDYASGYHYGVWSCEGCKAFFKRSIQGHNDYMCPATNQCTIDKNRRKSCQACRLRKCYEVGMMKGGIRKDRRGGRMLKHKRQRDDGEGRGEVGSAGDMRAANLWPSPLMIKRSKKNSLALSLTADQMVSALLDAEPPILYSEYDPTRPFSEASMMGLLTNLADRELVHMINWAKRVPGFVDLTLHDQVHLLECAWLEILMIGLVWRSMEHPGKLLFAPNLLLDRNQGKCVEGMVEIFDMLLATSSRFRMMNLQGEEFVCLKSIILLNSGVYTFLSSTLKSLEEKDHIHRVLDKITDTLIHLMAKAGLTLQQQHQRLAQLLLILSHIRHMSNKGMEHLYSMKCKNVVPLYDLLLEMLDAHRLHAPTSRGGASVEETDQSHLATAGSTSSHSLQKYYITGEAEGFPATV
Androgen receptor (Homo sapiens), sequence (P10275 whole entry, looked up): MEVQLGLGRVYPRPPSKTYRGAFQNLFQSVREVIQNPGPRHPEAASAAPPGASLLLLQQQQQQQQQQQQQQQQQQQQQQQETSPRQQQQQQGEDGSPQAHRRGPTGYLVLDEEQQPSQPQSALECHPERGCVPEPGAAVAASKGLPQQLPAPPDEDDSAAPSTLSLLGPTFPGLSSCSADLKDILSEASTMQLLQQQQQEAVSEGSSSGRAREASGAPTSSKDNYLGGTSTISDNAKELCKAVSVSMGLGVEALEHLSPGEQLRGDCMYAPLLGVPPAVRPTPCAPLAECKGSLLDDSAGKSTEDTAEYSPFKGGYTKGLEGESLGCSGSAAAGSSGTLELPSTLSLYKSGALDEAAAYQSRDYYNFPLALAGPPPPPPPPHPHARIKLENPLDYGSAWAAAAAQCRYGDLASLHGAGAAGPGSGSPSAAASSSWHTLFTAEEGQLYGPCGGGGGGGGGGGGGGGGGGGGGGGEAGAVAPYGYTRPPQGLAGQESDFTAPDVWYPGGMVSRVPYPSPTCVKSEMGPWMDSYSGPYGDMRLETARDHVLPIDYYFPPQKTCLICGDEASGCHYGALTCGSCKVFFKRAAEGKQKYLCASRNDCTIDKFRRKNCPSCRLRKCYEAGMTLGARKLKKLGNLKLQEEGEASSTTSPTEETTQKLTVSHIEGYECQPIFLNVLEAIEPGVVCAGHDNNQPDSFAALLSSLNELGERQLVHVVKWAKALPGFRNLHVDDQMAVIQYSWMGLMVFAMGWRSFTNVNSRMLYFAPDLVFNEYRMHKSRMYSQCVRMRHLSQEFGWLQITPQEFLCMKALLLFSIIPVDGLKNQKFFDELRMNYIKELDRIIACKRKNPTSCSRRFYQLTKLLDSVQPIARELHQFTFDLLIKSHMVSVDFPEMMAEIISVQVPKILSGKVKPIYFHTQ
Estrogen receptor beta (Homo sapiens), sequence (Q92731 whole entry, looked up): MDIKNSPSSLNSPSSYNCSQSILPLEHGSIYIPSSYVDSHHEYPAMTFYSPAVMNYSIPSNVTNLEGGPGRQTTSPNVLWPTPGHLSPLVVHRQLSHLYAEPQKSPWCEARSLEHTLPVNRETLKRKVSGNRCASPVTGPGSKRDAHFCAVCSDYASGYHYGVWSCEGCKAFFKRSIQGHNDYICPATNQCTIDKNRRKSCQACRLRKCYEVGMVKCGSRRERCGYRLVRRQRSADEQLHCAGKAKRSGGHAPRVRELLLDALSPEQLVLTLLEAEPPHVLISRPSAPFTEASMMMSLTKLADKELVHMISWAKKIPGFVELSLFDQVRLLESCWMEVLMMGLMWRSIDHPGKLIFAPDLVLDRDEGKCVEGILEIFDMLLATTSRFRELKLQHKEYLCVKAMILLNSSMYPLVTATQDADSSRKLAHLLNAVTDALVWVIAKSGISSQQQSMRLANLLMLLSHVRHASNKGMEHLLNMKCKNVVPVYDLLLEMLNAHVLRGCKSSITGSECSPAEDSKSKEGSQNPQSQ
Thyrotropin receptor (Homo sapiens), sequence (P16473 whole entry, looked up): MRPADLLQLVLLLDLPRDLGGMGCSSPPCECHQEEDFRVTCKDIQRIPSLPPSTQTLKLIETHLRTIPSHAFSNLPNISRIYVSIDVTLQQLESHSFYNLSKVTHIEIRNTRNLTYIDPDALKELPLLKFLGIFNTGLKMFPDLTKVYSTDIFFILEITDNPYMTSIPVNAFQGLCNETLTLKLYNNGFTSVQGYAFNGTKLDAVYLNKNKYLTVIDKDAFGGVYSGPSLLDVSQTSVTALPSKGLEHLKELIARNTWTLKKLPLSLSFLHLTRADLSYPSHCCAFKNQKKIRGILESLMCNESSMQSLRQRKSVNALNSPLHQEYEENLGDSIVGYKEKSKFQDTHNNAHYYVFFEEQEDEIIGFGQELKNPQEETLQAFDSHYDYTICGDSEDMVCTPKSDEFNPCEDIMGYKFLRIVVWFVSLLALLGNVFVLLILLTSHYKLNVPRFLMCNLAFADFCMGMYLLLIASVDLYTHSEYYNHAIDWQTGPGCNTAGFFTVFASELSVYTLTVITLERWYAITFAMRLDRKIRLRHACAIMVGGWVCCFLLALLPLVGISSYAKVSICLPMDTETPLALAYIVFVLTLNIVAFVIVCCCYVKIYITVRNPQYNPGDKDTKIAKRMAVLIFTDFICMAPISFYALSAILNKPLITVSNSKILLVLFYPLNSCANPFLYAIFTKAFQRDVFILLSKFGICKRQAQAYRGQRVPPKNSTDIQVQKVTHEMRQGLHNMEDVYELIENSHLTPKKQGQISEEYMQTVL

CC(C)C(=O)OCc1cccc(OC(=O)[C@@H]2N3C(=O)[C@@H](NC(=O)Cc4ccccc4)[C@H]3SC2(C)C)c1
inactive: Potency [1] | Potency [2] | outcome [3] | Potency [4] | Potency [5] | outcome [6] | outcome [7] | outcome [8] | outcome [9]

C[C@H](CCC(=O)O)[C@H]1CC[C@H]2[C@@H]3C(=O)C[C@@H]4CC(=O)CC[C@]4(C)[C@H]3CC(=O)[C@]12C
inactive: Potency [1] | Potency [2] | outcome [3] | Potency [4] | Potency [10] | outcome [6] | outcome [7] | outcome [8] | outcome [9]

O=S(=O)(O)CCN1CCN(CCO)CC1
inactive: Potency [1] | Potency [2] | outcome [3] | Potency [4] | Potency [10] | outcome [6] | outcome [8]

CCCOC(=O)C(C)O (centres undefined)
inactive: Potency [1] | Potency [2] | outcome [3] | Potency [4] | Potency [5] | outcome [6] | outcome [7] | outcome [8]

O=P(O)(O)OP(=O)(O)O
inactive: Potency [1] | Potency [2] | outcome [3] | Potency [4] | outcome [6] | outcome [8]

CCCCCCCC/C=C\CCCCCCCC(=O)OCCCC
inactive: activity change, negative = inhibition [1] 17.1% [at 19 µM] | activation [2] -0.0077% [at 19 µM] | activity, negative = inhibition [3] 0.587% [at 19 µM] | activity change, negative = cytotoxicity [4] 0.614% [at 19 µM] | activity change, negative = cytotoxicity [6] -4.71% [at 19 µM] | activation [7] 0.165% [at 19 µM] | cAMP activity change [8] -3.23% [at 18.9 µM] | activity change, negative = inhibition [9] 2.54% [at 19 µM]

COc1ccc(OC)c(Cl)c1
inactive: Potency [1] | Potency [2] | outcome [3] | Potency [4] | Potency [5] | outcome [6] | outcome [8] | outcome [9]

CN(C)C(=O)CNC(=O)Cc1ccccc1
inactive: Potency [1] | Potency [2] | outcome [3] | Potency [4] | Potency [10] | outcome [6] | outcome [7] | outcome [8] | outcome [9]

CCOC(=O)CC(=O)c1ccccc1
inactive: Potency [1] | Potency [2] | outcome [3] | Potency [4] | Potency [10] | outcome [6] | outcome [7] | outcome [8] | outcome [9]

O=C(CS(=O)Cc1ccco1)NC/C=C\COc1cc(CN2CCCCC2)ccn1 (centres undefined)
inactive: Potency [1] | Potency [2] | outcome [3] | Potency [4] | outcome [6] | outcome [7] | outcome [8]

O=C(/N=N/C(=O)OCc1ccccc1)OCc1ccccc1
inactive: Potency [1] | Potency [2] | outcome [3] | Potency [4] | outcome [6] | outcome [7] | outcome [8] | outcome [9]

COc1cc(C(=S)N2CCOCC2)cc(OC)c1OC
inactive: Potency [1] | Potency [2] | outcome [3] | Potency [4] | Potency [10] | outcome [6] | outcome [7] | outcome [8] | outcome [9]

O=S(=O)(O)c1cc(O)c2ccc(Nc3ccccc3)cc2c1
inactive: Potency [1] | Potency [2] | outcome [3] | Potency [4] | outcome [6] | outcome [7]

O=C(NCCc1c[nH]c2ccccc12)c1cccnc1
inactive: Potency [1] | Potency [2] | outcome [3] | Potency [4] | Potency [5] | outcome [6] | outcome [7] | outcome [8] | outcome [9]

OCCCCC(O)CO (centres undefined)
inactive: Potency [1] | Potency [2] | outcome [3] | Potency [4] | Potency [10] | outcome [6] | outcome [8] | outcome [9]

O=S(=O)(O)c1ccc2cc(O)c(S(=O)(=O)O)cc2c1
inactive: Potency [1] | Potency [2] | outcome [3] | Potency [4] | outcome [6] | outcome [7] | outcome [8] | outcome [9]

CCN1CCc2nc(N)oc2CC1
inactive: Potency [1] | Potency [2] | outcome [3] | Potency [4] | Potency [10] | outcome [6] | outcome [7] | outcome [8] | outcome [9]

CC(C)=CCOC(=O)c1ccccc1
inactive: Potency [1] | Potency [2] | outcome [3] | Potency [4] | Potency [10] | outcome [6] | outcome [8] | outcome [9]

Cc1nc2n(c(=O)c1CCN1CCC(c3noc4cc(F)ccc34)CC1)CCC[C@H]2O
inactive: activity change, negative = inhibition [1] -4.73% [at 19 µM] | activation [2] 1.63% [at 19 µM] | activity, negative = inhibition [3] 0.444% [at 19 µM] | activity change, negative = cytotoxicity [4] -2.37% [at 19 µM] | activity change, negative = cytotoxicity [10] -7.67% [at 19 µM] | activity change, negative = cytotoxicity [6] 1.75% [at 19 µM] | activation [7] 0% [at 19 µM] | cAMP activity change [8] -2.33% [at 18.9 µM] | activity change, negative = inhibition [9] -7.26% [at 19 µM]

CNS(=O)(=O)CCc1ccc2[nH]cc(C3CCN(C)CC3)c2c1
inactive: Potency [1] | Potency [2] | outcome [3] | Potency [4] | Potency [10] | outcome [6] | outcome [7] | outcome [8] | outcome [9]

CCCC/C=C\CCCCCCCCCC=O
inactive: Potency [1] | Potency [2] | outcome [3] | Potency [4] | Potency [10] | outcome [6] | outcome [8] | outcome [9]

CCOCCOCCOCC
inactive: Potency [1] | Potency [2] | outcome [3] | Potency [4] | outcome [6]

CCCCN
inactive: Potency [1] | Potency [2] | Potency [4] | Potency [10] | outcome [6] | outcome [7]

CC(COC(C)(C)C)OCCCO (centres undefined)
inactive: Potency [1] | Potency [2] | Potency [4] | Potency [10] | outcome [6] | outcome [8]

Cc1cc(C(C)(C)C)c(O)c(C)c1CC1=NCCN1
inactive: Potency [1] | Potency [2] | Potency [4] | Potency [10] | Potency [5] | outcome [6] | outcome [7] | outcome [8] | outcome [9]

N#Cc1ccc(C(=O)O)cc1
inactive: Potency [1] | Potency [2] | Potency [4] | Potency [10] | Potency [5] | outcome [6]

Nc1ncnc(Nc2ccccc2)n1
inactive: Potency [1] | Potency [2] | Potency [4] | Potency [10] | outcome [6] | outcome [7] | outcome [8] | outcome [9]

CCCC(=O)C(C)=O
inactive: Potency [1] | Potency [2] | Potency [4] | Potency [10] | outcome [6] | outcome [7] | outcome [8] | outcome [9]
